As a reminder, the inhibition is the relative decrease from the control value, in per cent.

Values without a mark were called inactive. This is one part of the list. Activity calls are given as the source filed them.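 The calls were made as follows, unless noted: active = mean inhibition above a 50% cutoff; inactive = the rest.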

The text below walks through data of PubChem BioAssay.

Experiment [1] has as its target Toll-like receptor 9 (Homo sapiens) (UniProt Q9NR96). Briefly: disruptors of TLR9 binding to MyD88 – cell-based, CHO, BLA complementation, fluorescence, triplicate, confirmation (AID 540250;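 active = mean inhibition across three repeats above about 21% taken from the earlier screen, limit read from the data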;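 also: blue over green emission ratio reports constitutive TLR9 MyD88 association via BLA complementation; 0% = DMSO vehicle wells and 100% = clavulanate BLA inhibitor wells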). Particulars: CCF4 FRET ratio, at 4.98 µM, stronger effect = higher value.
Experiment [2] is described as follows: BLA reporter readout interference – cell-based, fluorescence, artefact control for TLR9-MyD88 binding inhibitor project (AID 540251).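 Also: counterscreen of TLR9-MyD88 hits on CMV-driven BLA in CHO-K1 cells; 0% = DMSO alone and 100% = clavulanate blocking BLA; higher means less blue over green ratio so more BLA blockade.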 The conditions noted are these: CHO-BLA cells, CCF4 FRET ratio, at 4.98 µM, stronger effect = higher value.
Experiment [3] in a line: CHO cell viability loss – luminescence, single concentration, cytotoxicity control for TLR9-MyD88 binding inhibitor project (AID 588336; in the data active = inhibition above about 11%). The conditions noted are these: TLR9-MyD88 CHO cells cytotoxicity, at 4.98 µM, stronger effect = higher value.
The target of experiment [4] is Receptor-interacting serine/threonine-protein kinase 2 (Homo sapiens) (UniProt O43353). Briefly: inhibitors of RIPK2 association with NOD2 – fluorescence, CHO cells, BLA complementation, triplicate, confirmation (AID 624370;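 active = mean inhibition across replicates above a set limit taken from the earlier primary screen, cut at about 21% in these data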;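 also: 0% = DMSO-only wells and the high end = clavulanate BLA-blocked wells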). Particulars: CCF4 FRET, at 4.98 µM, stronger effect = higher value.
Sequence of Receptor-interacting serine/threonine-protein kinase 2 (Homo sapiens) (O43353 whole entry, looked up): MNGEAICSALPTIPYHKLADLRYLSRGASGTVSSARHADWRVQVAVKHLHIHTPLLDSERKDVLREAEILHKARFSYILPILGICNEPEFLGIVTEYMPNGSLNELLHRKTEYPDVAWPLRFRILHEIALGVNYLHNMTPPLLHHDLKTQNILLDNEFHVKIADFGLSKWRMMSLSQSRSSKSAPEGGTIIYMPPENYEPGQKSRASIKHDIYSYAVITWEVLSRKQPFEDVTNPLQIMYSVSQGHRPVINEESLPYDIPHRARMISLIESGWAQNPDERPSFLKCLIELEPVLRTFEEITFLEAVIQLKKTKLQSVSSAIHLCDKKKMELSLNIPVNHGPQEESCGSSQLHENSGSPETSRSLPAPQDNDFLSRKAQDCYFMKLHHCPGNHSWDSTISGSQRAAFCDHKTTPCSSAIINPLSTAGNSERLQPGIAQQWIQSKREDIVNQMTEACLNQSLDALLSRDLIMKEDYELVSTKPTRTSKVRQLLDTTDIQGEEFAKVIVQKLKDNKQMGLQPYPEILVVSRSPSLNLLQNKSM
A short description of experiment [5]: BLA reporter readout interference – cell-based, CHO-K1 CMV-bla, CCF4 FRET, fluorescence, artefact control for NOD2-RIPK2 interaction inhibitor project, confirmation (AID 624371;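 active = mean inhibition above the low-control mean inhibition plus three low-control SD, cut at about 11% in these data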;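 also: 0% = DMSO only wells and 100% = clavulanate high control wells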). Particulars: CCF4 FRET ratio, counterscreen, at 4.98 µM, stronger effect = higher value. (The purpose of a counterscreen is to sort out artefacts and off-target activity.)
The test system of experiment [6] is transactivating tegument protein VP16 (Human herpesvirus 1). Briefly: compounds suppressing VP16-driven luciferase signal – cell-based, luminescence, single concentration, counter-screen for SRC2 inhibitor project (AID 652007; in the data active = inhibition above about 36%). The conditions noted are these: cell-based VP16 transactivation luciferase reporter, at 8.9 µM, stronger effect = higher value.
Experiment [7] concerns the target Nuclear receptor coactivator 2 (Homo sapiens) (UniProt Q15596). Briefly: inhibition of GAL4-SRC2 driven luciferase expression – cell-based, luminescence, HEK293, triplicate, confirmation (AID 652008;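 active = mean inhibition above 46.5%, the solvent-only control mean plus 3 SD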;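 also: 0% = DMSO-treated cells and 100% = Gossypol at 36 µM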). Particulars: HEK293 GAL4-SRC2 luciferase reporter, at 8.9 µM, stronger effect = higher value. For orientation: A reporter such as luciferase makes a cellular process visible.
For experiment [8], the target named is Serine protease HTRA1 (Homo sapiens) (UniProt Q92743). As to the kind of experiment: confirming inhibition of human HTRA1 – biochemical, fluorescence polarization, confirmation (AID 540248;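 active = mean inhibition over three repeats above a set limit taken from the earlier primary screen, cut at about 37% in these data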;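 also: 0% = HTRA1 with DMSO and 100% = wells lacking HTRA1; inhibitors block probe binding so polarization drops and inhibition rises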). Particulars: recombinant HTRA1, FP-rhodamine activity-based probe, at 5.96 µM, stronger effect = higher value.
The nature of experiment [9]: BSA probe fluorescence interference – biochemical, TAMRA-labeled BSA, counter-screen for TCR-CD3 interaction inhibitor project (AID 652035; in the data active = inhibition above about 23%;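 also: 0% = buffer low control and 100% = reference high control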). The conditions noted are these: TAMRA-labeled BSA probe fluorescence counterscreen; at 9.4 µM; stronger effect = higher value.
The test system of experiment [10] is T-cell receptor (TCR)-CD3 interaction, human. Briefly: blockers of TCR binding to CD3 – biochemical, fluorescence, TAMRA-labeled TCR probe, confirmation (AID 652036; in the data active = inhibition above about 19%). The conditions noted are these: TAMRA-labeled TCR probe fluorescence binding assay; at 9.4 µM; stronger effect = higher value.
For experiment [11], the target named is (Lyso)-N-acylphosphatidylethanolamine lipase (Mus musculus) (UniProt Q8VD66). As to the kind of experiment: mouse ABHD4 hydrolase blockers, triplicate – biochemical, fluorescence polarization, confirmation (AID 720658;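 active = mean inhibition across replicates above the hit cutoff set in the primary screen, cut at about 30% in these data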;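 also: 0% = wild-type ABHD4 with DMSO and 100% = catalytically dead S159A mutant with DMSO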). Particulars: purified mABHD4, FP-Rh probe fluorescence polarization; at 8.92 µM; stronger effect = higher value. (In fluorescence polarisation assays a small probe gives low polarisation when free and higher when bound to something large.)
Sequence of (Lyso)-N-acylphosphatidylethanolamine lipase (Mus musculus) (Q8VD66 whole entry, looked up): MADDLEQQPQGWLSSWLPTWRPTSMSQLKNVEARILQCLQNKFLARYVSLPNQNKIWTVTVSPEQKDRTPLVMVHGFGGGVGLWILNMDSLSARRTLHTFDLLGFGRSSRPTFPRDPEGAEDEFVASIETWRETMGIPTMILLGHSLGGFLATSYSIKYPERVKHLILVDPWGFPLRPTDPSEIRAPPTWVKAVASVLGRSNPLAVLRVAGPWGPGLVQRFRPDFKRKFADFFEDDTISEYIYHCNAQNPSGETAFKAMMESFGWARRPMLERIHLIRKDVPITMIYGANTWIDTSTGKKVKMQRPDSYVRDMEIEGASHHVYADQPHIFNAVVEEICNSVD

The target in experiment [12] is Nuclear receptor coactivator 3 (Homo sapiens) (UniProt Q9Y6Q9). As to the kind of experiment: NCOA3 GAL4-fusion reporter inhibition – cell-based, luminescence, quadruplicate, confirmation (AID 588792;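 active = mean inhibition over 43.08%, the solvent-only control mean plus 3 SD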;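 also: 0% = DMSO treated cells and 100% = gossypol at 36 µM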). The conditions noted are these: HEK293 GAL4-SRC3 luciferase reporter, at 3.6 µM, stronger effect = higher value.
Sequence of Nuclear receptor coactivator 3 (Homo sapiens) (Q9Y6Q9 whole entry, looked up, the tested form may be a part): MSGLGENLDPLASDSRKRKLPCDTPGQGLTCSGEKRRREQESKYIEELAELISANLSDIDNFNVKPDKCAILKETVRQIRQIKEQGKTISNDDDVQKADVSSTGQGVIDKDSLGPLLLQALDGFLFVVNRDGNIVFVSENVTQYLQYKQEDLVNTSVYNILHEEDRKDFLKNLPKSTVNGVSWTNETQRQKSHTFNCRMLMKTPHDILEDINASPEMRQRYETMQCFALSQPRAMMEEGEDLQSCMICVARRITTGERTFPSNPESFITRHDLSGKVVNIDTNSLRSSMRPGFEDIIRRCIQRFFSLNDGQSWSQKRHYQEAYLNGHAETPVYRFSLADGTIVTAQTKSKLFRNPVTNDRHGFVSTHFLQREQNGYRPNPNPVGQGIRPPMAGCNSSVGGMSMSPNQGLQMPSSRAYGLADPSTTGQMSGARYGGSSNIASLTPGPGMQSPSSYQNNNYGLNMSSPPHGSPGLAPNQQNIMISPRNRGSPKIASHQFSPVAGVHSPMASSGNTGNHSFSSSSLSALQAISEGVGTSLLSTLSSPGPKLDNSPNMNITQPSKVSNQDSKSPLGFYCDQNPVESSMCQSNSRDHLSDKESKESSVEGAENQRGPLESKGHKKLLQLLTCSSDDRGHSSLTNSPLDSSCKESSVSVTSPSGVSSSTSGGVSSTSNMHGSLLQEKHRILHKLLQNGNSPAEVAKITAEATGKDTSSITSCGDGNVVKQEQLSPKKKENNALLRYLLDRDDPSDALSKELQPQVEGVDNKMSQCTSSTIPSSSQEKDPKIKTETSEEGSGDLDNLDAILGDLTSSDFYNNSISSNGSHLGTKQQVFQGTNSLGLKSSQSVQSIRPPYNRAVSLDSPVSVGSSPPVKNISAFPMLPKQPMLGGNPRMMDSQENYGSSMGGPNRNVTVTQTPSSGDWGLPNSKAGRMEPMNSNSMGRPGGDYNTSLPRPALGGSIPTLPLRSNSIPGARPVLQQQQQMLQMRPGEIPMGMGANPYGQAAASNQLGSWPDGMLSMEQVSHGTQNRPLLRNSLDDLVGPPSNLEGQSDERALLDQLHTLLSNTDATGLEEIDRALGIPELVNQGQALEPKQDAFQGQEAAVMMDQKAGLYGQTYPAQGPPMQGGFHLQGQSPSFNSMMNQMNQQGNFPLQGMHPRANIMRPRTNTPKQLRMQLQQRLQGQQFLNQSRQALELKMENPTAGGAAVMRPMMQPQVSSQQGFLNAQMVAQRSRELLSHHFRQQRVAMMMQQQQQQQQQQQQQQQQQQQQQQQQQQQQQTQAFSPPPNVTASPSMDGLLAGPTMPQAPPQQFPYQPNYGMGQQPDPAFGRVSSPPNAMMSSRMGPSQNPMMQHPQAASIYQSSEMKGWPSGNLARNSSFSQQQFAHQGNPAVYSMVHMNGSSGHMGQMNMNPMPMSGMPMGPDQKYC
Experiment [13] deals with transactivating tegument protein VP16 (Human herpesvirus 1), Gal4-VP16 luciferase reporter. Briefly: repression of VP16-driven luciferase reporter – cell-based, luminescence, high throughput, counter-screen for SRC3 inhibitor project (AID 588794; in the data active = inhibition above about 30%). Particulars: mammalian cells, at 3.6 µM, stronger effect = higher value.
Experiment [14] addresses Nuclear receptor coactivator 1 (Homo sapiens) (UniProt Q15788). As to the kind of experiment: NCOA1 GAL4-fusion reporter inhibition – cell-based, luminescence, quadruplicate, confirmation (AID 588820;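 active = mean inhibition above 46.68%, the untreated control wells mean plus 3 SD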;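 also: 0% = DMSO wells and 100% = gossypol 36 µM treated wells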). Particulars: HEK293 GAL4-SRC1 luciferase reporter, at 3.6 µM, stronger effect = higher value.
A short description of experiment [15]: repression of VP16-driven luciferase reporter – cell-based, luminescence, high throughput, counter-screen for SRC1 inhibitor project (AID 588824; in the data active = inhibition above about 25%). Particulars: cell-based VP16 transactivation luciferase luminescence; at 3.6 µM; stronger effect = higher value.
The target of experiment [16] is Photoreceptor-specific nuclear receptor (Homo sapiens) (UniProt Q9Y5X4). As to the kind of experiment: retest of NR2E3-NCOR disrupting agonists – cell-based, luminescence, CHO-S two-hybrid, confirmation (AID 624378;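 active = average inhibition above a cutoff equal to the mean inhibition of all tested compounds plus one SD, cut at about 70% in these data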;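 also: 0% = DMSO in NR2E3 cells and 100% = DMSO in cells lacking NR2E3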). The conditions noted are these: CHO-S mammalian two-hybrid NR2E3-NCOR, luciferase luminescence; at 3.98 µM; stronger effect = higher value.
Experiment [17] in a line: nonselective effects on VP16 transactivation – cell-based, luminescence, CHO-S, high throughput, counter-screen for NR2E3 agonist project, confirmation (AID 624379;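 active = mean inhibition above a cutoff equal to the average over all tested compounds plus one standard deviation, cut at about 70% in these data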;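 also: luciferase from a UAS reporter driven by GAL4-VP16 transactivation; 0% = DMSO with VP16-transfected cells and 100% = DMSO with cells lacking VP16; higher means less reporter light so more repression of VP16 activity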). Particulars: CHO-S GAL4-VP16 luciferase reporter, at 3.98 µM, stronger effect = higher value.

Sequence of Nuclear receptor coactivator 2 (Homo sapiens) (Q15596 whole entry, looked up, the tested form may be a part): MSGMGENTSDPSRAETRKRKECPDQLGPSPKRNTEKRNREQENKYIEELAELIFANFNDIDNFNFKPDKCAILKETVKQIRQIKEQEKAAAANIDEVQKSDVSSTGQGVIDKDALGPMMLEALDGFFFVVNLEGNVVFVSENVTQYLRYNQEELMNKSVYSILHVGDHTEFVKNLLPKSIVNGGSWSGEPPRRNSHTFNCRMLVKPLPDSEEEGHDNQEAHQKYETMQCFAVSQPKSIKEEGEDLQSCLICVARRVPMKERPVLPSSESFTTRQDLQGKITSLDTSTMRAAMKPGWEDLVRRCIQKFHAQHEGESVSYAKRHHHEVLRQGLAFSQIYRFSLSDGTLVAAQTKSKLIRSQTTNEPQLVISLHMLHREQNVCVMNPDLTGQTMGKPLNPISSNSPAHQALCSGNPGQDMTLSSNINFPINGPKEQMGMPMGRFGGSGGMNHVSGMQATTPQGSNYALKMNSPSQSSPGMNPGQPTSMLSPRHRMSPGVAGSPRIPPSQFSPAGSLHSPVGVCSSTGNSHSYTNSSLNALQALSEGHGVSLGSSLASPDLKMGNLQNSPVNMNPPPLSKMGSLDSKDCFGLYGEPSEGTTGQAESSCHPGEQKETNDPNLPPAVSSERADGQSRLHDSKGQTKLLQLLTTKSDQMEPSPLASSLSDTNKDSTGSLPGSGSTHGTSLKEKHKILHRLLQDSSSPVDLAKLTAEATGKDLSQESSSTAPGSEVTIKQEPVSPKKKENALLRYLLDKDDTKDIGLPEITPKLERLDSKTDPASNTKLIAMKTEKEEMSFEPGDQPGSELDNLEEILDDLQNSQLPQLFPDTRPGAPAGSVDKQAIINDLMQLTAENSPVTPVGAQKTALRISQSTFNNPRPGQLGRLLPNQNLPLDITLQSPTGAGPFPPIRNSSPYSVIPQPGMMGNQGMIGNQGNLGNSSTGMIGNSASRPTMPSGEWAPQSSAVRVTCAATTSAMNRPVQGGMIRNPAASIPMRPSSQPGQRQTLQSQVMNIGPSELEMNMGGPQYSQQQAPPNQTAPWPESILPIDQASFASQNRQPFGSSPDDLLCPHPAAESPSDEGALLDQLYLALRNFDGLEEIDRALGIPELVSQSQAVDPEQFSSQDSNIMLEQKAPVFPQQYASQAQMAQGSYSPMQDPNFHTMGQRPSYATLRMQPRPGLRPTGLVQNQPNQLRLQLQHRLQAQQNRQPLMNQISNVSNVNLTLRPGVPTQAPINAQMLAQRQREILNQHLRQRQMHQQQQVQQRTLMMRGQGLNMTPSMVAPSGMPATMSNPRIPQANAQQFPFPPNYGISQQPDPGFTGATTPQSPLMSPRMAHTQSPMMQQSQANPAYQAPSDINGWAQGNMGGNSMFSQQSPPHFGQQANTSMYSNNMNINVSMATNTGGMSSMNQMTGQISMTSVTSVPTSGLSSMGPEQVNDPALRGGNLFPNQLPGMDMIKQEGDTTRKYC
Sequence of Toll-like receptor 9 (Homo sapiens) (Q9NR96 whole entry, looked up): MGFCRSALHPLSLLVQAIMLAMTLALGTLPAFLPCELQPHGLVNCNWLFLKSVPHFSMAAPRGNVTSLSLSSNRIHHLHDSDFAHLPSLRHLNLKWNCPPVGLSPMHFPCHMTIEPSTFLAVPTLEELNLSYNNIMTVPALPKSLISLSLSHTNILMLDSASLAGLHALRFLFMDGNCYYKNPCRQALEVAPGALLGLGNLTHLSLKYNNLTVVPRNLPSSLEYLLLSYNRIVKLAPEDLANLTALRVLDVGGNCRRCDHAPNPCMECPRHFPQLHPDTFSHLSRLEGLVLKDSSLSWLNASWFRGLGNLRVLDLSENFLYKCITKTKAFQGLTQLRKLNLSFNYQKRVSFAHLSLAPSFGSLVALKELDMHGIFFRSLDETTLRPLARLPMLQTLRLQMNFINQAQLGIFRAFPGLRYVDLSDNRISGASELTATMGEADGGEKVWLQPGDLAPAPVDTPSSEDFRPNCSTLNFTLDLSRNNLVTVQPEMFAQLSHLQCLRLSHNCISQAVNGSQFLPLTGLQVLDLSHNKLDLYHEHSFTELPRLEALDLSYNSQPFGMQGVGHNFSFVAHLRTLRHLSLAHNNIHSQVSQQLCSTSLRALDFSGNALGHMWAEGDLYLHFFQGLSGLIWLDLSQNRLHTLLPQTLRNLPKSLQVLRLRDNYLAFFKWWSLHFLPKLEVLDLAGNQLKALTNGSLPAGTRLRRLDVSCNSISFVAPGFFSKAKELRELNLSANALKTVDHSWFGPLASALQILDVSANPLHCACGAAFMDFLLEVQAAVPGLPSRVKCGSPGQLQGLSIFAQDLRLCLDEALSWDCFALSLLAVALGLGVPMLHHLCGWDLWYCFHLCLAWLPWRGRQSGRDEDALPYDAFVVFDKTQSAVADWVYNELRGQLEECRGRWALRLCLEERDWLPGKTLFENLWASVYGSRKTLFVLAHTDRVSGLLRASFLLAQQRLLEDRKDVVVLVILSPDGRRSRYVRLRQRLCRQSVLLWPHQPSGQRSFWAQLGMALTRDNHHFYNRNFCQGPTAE

As for `Cc1cccc(CS(=O)(=O)c2ncc(Cl)c(C(=O)Nc3ccc(F)cc3)n2)c1`, the inhibition was 38.1% (active) in [1]; 20.7% in [2]; 99.1% (active) in experiment [3]; 82.9% (active) in [4]; 31.5% (active) in experiment [5]; 69.8% (active) in experiment [6]. Besides, the inhibition in [7] was 80.6% (active).
On to `O=[N+]([O-])c1c(NCCO)cc(Sc2nc3ccccc3s2)c2nonc12`, for which the inhibition is 71.1% (active) in [1], 17.3% in [2] and 98.7% (active) in [3].
For `CC(=N\NC(=O)c1cc(Br)ccc1O)/C(=N/O)C(=O)Nc1ccccc1`, the inhibition is 55.9% (active) in [8], -21.4% in experiment [9] and 16.5% in [10].
With `O=C(CN1CCN(S(=O)(=O)c2cc(Cl)ccc2Cl)CC1)c1ccc(O)c(O)c1`, the inhibition in [8] was 45.3% (active).
Turning to `CC[C@@H]1Cc2cc(O)ccc2C2=C1c1ccc(O)cc1C[C@H]2CC`, the inhibition in [8] was 47% (active); in experiment [11], 31% (active).
Turning to `CNC(=S)N/N=C/c1ccc(OCc2ccccc2)c(Br)c1`, the inhibition in experiment [1] is 27.6% (active); in experiment [2], 27.6%; in experiment [3], 43.4% (active); in [4], 54.2% (active); in [5], 52.8% (active).
For `O=C(COC(=O)c1c2c(nc3ccccc13)/C(=C\c1cccs1)CCC2)Nc1ccccc1Cl`, the inhibition was 11.4% in experiment [1], 18.4% in [2] and -3.1% in experiment [3].
Regarding `CC(=O)Nc1ccc(S(=O)(=O)Nc2ccc(N3CCCCC3)cc2)cc1`, the inhibition was 63.4% (active) in [8]; -3.95% in experiment [12]; 0.96% in experiment [13]; 4.11% in experiment [14]; 2.83% in experiment [15]; -15.4% in experiment [6]. The inhibition in experiment [7] was 14.9%.
With `CCOc1ccc(C2=CC(c3ccccc3)n3ncnc3N2)cc1` (stereo unspecified), the inhibition in experiment [1] is -2.09%; in experiment [2], -1.41%; in experiment [3], -1.28%.
In the case of `Oc1ccc2ccc3cccc[n+]3c2c1`, the inhibition in experiment [1] was 11.3%; in experiment [2] it was 11.8%; in experiment [3] it was 5.09%; in [4], 36.5% (active); in experiment [5] it was 32.6% (active).
As to `CC1(C)CC(=O)C(C2c3ccccc3S(=O)(=O)c3ccccc32)C(=O)C1`, the values for the inhibition in experiment [1], in experiment [2] and in experiment [3] were -5.15%, -0.53% and 2.02%, respectively.
For the molecule `O=[N+]([O-])c1ccc(N/N=C/c2ccccc2)cc1`, the inhibition in experiment [1] was 13.7%; in experiment [2], 10.7%; in [3], 3.89%; in experiment [4], 17.7%; in experiment [5], 20% (active).
With `O=C(CCN1C(=O)c2ccccc2C1=O)NNC(=O)c1ccc(Cl)cc1Cl`, the inhibition in experiment [1] was -3.93%; in experiment [2], -2.36%; in experiment [3], 1.44%.
In the case of `CCOC(=O)C1Nc2ccc(C(F)(F)F)cc2C2C=CCC12` (stereo unspecified), the inhibition in [8] is 30.3%; in experiment [11] it was 24.3%.
For the molecule `Cc1cc(C)nc(SCc2ccccc2C#N)n1`, the results for the inhibition in [1], in [2] and in experiment [3] were 1.99%, 0.68% and 2.36%, respectively.
As to `CS(=O)(=O)c1sc2nc(-c3ccccc3)cc(-c3ccccc3)c2c1N`, the inhibition in experiment [1] was 31.1% (active); in [2], 31.6%; in experiment [3], -0.85%.
As to `COc1cccc(/C=N/Nc2ccc(S(=O)(=O)Nc3ccccc3C(=O)O)cc2[N+](=O)[O-])c1O`, the inhibition was 25.5% in [8] and 67.4% (active) in [11].
As to `NC(=O)NC(=O)C(OC(=O)CCNS(=O)(=O)c1ccccc1)c1ccccc1` (stereo unspecified), the inhibition in experiment [8] is 23.1%.
Take `COc1ccc(-c2nn(-c3ccccc3)cc2/C=N/Nc2ccccn2)cc1OC`: the inhibition in experiment [1] was 2.6%; in experiment [2], 2.28%; in experiment [3], 4.63%.
The matching figures for `O=C1C(Cl)=C(Oc2ccccc2)C(=O)c2ccccc21`: 79% (active), 17.5% and 96.2% (active).
In the case of `Cc1cccc(NC(=O)c2nc(S(=O)(=O)Cc3ccccc3)ncc2Cl)c1`, the inhibition in experiment [1] was 46.4% (active); in experiment [2] it was 43.2%; in [3] it was 97% (active); in [4], 78.4% (active); in [5], 43.9% (active); in experiment [6], 38.7% (active). Also, in experiment [7], the inhibition is 44.1%.
On to `C[N+](C)(C)CCNC(=O)c1cc[n+](Cc2ccccc2)c(/C=N/O)c1`, for which the inhibition was 7.66% in [1], 6.76% in experiment [2] and -0.18% in experiment [3].
For `COc1ccccc1C1=Nc2cccc3cccc(c23)N1`, the values for the inhibition in [8] and in [11] were 67.4% (active) and 60.5% (active), respectively.
`COc1cnc(-c2ccccn2)nc1Oc1ccc(C(C)(C)C)cc1`: the inhibition in experiment [8] was 53.5% (active); in experiment [16] it was 28.4%; in experiment [17], 13.6%.
On to `C/C(=N\NC(=O)c1cc(-c2cccnc2)nc2ccccc12)c1ccc(O)cc1O`, for which the inhibition in experiment [12] was 48.4% (active); in experiment [13] it was 29.9% (active).
Taken in the same sequence, the figures for `Cc1cccc(C)c1-n1c(C)cc(/C=N\NC(=O)CC(=O)NC2CCCCC2)c1C` were -17.4% and -15.1%.
The matching figures for `COc1ccc(NC(=O)c2cc3c(-c4ccc(OC)c(OC)c4)nn(C)c3s2)cc1OC`: 10.7% and 10.5%.
Taken in the same sequence, the figures for `Cc1cccn2c(CNCC3(c4ccccc4)CCCC3)c(C(=O)N3CCOCC3)nc12` were 7.17% and 6.26%.
As to `CCC1C(=O)NCCN1C(=O)c1ccc2nc(Cc3ccc(OC)cc3)oc2c1` (stereo unspecified), the inhibition is -2.02% in experiment [12] and -0.9% in [13].
The matching figures for `O=C(O)c1ccc(Cl)c(S(=O)(=O)NCc2cccnc2)c1`: 0.83% and -9.62%.
Turning to `COc1ccc(-c2cc(C(=O)N(C)Cc3ccc(OC)c(OC)c3OC)c3ccccc3n2)cc1OC`, the values for the inhibition in [12] and in experiment [13] were 8.88% and 6.51%, respectively.
